Assay outcomes from PubChem BioAssay.
Rows were chosen to be rich in hits. Some 2% of all compounds tested hit in one or more screens of this group.
SK-BR-3 tox 24h: SK-BR-3 proliferation inhibitors | SK-BR-3 viability, CellTiter-Glo ATP luminescence, 24 h; stronger effect = lower value | viability, % at 10 µM | 41,000 compounds, 0.47% hits;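 active = viability at or below the median of all test compounds minus 3 SD, in both replicates if run twice, cut at about 45% in these data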
HER2 expr 66K: inhibitors of human Her2 kinase expression | 65,000 compounds, 0.69% hits | HER2 level % of control, % at 10 µM | AID 645 | SKBR-3 HER2 protein level, AlphaScreen, 18-24 h; stronger effect = lower value;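 active = HER2 level under 5% of the carrier-only control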;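 also: lower value means stronger loss of Her2 protein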
Target sequence (P04626 whole entry, looked up): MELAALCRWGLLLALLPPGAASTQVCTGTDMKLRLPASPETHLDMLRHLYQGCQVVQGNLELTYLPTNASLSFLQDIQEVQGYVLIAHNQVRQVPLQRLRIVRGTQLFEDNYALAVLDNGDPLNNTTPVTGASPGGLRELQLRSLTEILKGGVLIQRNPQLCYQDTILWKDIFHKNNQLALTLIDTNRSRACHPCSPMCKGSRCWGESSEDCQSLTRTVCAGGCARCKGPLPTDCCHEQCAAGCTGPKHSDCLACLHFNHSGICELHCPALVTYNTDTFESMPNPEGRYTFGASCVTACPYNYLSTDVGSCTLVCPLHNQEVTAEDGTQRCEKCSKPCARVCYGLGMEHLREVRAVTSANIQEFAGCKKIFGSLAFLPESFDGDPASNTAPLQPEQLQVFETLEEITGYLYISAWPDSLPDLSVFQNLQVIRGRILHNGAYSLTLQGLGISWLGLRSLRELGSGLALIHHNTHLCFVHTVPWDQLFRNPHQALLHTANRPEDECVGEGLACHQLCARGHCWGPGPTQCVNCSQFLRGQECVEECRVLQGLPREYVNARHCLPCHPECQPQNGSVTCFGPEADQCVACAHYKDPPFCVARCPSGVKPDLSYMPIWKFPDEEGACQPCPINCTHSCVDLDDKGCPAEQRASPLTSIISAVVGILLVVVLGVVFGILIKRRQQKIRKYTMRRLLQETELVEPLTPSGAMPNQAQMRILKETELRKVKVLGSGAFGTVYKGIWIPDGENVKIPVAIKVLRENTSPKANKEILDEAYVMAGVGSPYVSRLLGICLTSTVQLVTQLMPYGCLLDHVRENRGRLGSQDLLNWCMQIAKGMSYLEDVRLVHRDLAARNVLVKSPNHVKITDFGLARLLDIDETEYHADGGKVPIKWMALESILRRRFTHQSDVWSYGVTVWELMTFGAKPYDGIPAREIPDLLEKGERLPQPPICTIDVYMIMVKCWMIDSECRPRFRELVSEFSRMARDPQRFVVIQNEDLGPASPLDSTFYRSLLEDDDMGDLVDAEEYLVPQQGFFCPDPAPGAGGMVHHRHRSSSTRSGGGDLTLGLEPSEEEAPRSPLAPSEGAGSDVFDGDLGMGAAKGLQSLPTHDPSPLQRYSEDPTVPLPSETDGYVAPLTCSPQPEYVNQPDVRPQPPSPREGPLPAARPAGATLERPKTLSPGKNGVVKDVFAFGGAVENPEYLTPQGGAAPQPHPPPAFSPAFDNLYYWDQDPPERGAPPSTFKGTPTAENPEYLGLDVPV
Jurkat viability: cytotoxicity toward Jurkat cells; Jurkat E6.1 viability, ATP luminescence, 48 h; inhibition, % at 4 µM; 56,000 compounds, 1.2% hits; AID 463;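 active = inhibition above the mean inhibition of all tested compounds plus 3 SD, cut at about 28% in these data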
Hits are given with their value; n = inactive; x = not tested or not shown.

SMILES	SK-BR-3 tox 24h	HER2 expr 66K	Jurkat viability
O=C(NCc1ccco1)C1CCN(S(=O)(=O)c2cccc3cccnc23)CC1	x	-17	n
CCOc1ccc(S(=O)(=O)n2cnc3cc(C)c(C)cc32)cc1	n	n	62.8
O=C(Nc1ccccc1)N1CCN(c2nc3ccccc3s2)CC1	n	n	n
Cc1c(Cl)cccc1-n1nnnc1-c1cccs1	n	n	n
COc1ccc(OC)c(S(=O)(=O)n2cnc3cc(C)c(C)cc32)c1	x	n	n
CC(C)Cn1c(=O)c(C(=O)Nc2ccncc2)c(O)c2ccccc21	n	-13	n
Cc1n[nH]c(C)c1S(=O)(=O)N(CC(=O)NC1CCCC1)c1ccc(C(C)C)cc1	x	n	n
CN1/C(=C/C(=O)c2nc(S(C)(=O)=O)ncc2Cl)C(C)(C)c2ccccc21	x	-15.3	101.6
O=C(NCC1COc2ccccc2O1)C1CCCN(S(=O)(=O)c2cnc[nH]2)C1 (configuration not stated)	x	n	n
Clc1ccccc1-c1nnc2sc(-c3ccncc3)nn12	x	n	n
Cc1cccc(S(=O)(=O)c2c(N)n(Cc3ccco3)c3nc4ccccc4nc23)c1	n	n	n
CCOC(=O)C1=C(N)n2c(s/c(=C\c3ccco3)c2=O)=C(C(=O)OCC)C1c1ccco1 (configuration not stated)	n	n	60.7
Cc1ccc2oc3c(c(=O)c2c1)C(c1cccc(Br)c1)N(Cc1ccco1)C3=O (configuration not stated)	n	n	n
COc1ccc(S(=O)(=O)N(CC(=O)N2CCOCC2)c2cc(Cl)ccc2OC)cc1OC	x	n	n
Cc1oc(-c2ccc(Cl)cc2)nc1CN1CCCC(C(=O)N2CCc3ccccc32)C1 (configuration not stated)	x	n	n
CCOC(=O)N1CCN(C(=O)c2oc3ccc(S(=O)(=O)N4CCCCCC4)cc3c2C)CC1	n	n	x
COC(=O)c1ccccc1NC(=O)Cn1c(-c2nonc2N)nc2ccccc21	n	n	61.1
Nc1ccc(Sc2nnnn2-c2ccccc2)c(Cl)c1	n	n	n
Cn1c(Cl)cnc1C1CC(=O)c2cc(Cl)ccc2O1 (configuration not stated)	n	-15	x
O=C1OCc2cc(NS(=O)(=O)c3cccs3)ccc21	n	n	n
Cc1ccc2cc(C#N)c(NCCNC(=O)C3CC3)nc2c1C	n	n	n
CCOC(=O)C1=C(C)N2C(=C(C#N)[C@@H]1c1ccc(C(=O)OC)cc1)SC[C@@]2(O)C(C)(C)C	n	n	n
CCc1cccc(OCC(=O)Nc2ccc(S(=O)(=O)Nc3onc(C)c3C)cc2)c1	x	n	n
CCCS(=O)(=O)N1CCN(C(=O)c2cccc(OC)c2)CC1	n	n	x
CC(C)c1nc(SCc2c(F)cccc2Cl)c2c(=O)n(C)c(=O)n(C)c2n1	x	n	n
SMILES	SK-BR-3 tox 24h	HER2 expr 66K	Jurkat viability
CCOC(=O)C1CCN(C(=O)c2cc(S(=O)(=O)N3CCOCC3)c(Cl)cc2Cl)CC1	x	n	n
CCCCN=CC1=C(O)C(C(=O)OC)C(C)(C)CC1=O (configuration not stated)	n	n	n
CC(=O)c1cc(OC(=O)c2ccncc2)ccc1OC(=O)c1ccncc1	n	n	n
Cc1cc(-c2nnc3n2N=C(c2ccc(-c4ccccc4)cc2)CS3)n[nH]1	n	-21	n
CCOC(=O)c1c(C)n(OCc2ccccc2)c2ccc3c(no[n+]3[O-])c12	n	n	n
CCOC(=O)c1oc2ccc(S(=O)(=O)Nc3ccc4c(c3)n(C)c(=O)n4C)cc2c1C	n	n	44.0
O=C(CSc1ncnc2sc3c(c12)CCCCC3)NCc1ccco1	n	n	37.6
CC(C)(CNC(=O)c1cccs1)CNC(=O)c1cccs1	x	n	n
Cc1nn(-c2ccccc2)c2[nH]c(=O)c(CNc3ccc(N4CCOCC4)cc3)cc12	n	n	n
CC1Cc2ccccc2N1C(=O)CSc1nc2c(c(=O)n(C)c(=O)n2C)n1Cc1ccccc1 (configuration not stated)	n	n	n
COc1cc(NC(=O)CCn2c(=O)[nH]c3ccsc3c2=O)cc(OC)c1	n	n	n
CC1(C)Cc2nc3sc4c(SCC(=O)NCc5ccco5)ncnc4c3cc2CO1	n	x	77.6
CCOc1ccc(N2C(=O)CC(N)C2=O)cc1 (configuration not stated)	n	n	x
O=C(C1CCN(S(=O)(=O)c2cccc3cccnc23)CC1)N1CCN(c2ccccn2)CC1	n	n	n
Cc1c(Cl)cccc1N(CC(=O)NC1CCCCC1)S(C)(=O)=O	x	n	n
OC(COc1ccc(C2C=CCC2)cc1)CN1CCCCC1 (configuration not stated)	n	n	n
Cn1c(-c2ccccc2)cc2c3no[n+]([O-])c3ccc21	n	n	78
COc1ccc(Br)cc1C1NC(=O)c2c(sc3c2CCN(C)C3)N1 (configuration not stated)	43	n	n
C=CCn1c(SCC(=O)Nc2c(C)cccc2C)nnc1-c1cnccn1	n	n	n
CCOc1ccc(C2CC(c3ccc(F)cc3)n3ncnc3N2)cc1 (configuration not stated)	x	n	n
COc1ccc(CCNC(=O)CSc2nc(N)c(C#N)c(-c3cccs3)c2C#N)cc1OC	n	1.8	n
CCOC(=O)c1[nH]c(C)c(C(=O)Nc2cc(Cl)ccc2C)c1C	x	n	88.3
Cc1nc2ccccn2c1/C(O)=C1\C(=O)C(=O)N(CCCN(C)C)C1c1ccc(Cl)cc1 (configuration not stated)	x	n	n
c1cc2c(cc1C1CCCN1)OCCCO2 (configuration not stated)	x	n	n
Nc1nonc1-c1nc2ccccc2n1CC(=O)N1CCCCC1	x	n	n
SMILES	SK-BR-3 tox 24h	HER2 expr 66K	Jurkat viability
O=S(=O)(Cc1ccc(Cl)cc1)N1CCCC1	n	n	n
Clc1ccccc1CSc1nnc(-c2ccccn2)n1Cc1ccco1	n	n	x
O=C(NCc1cccs1)C1CCN(S(=O)(=O)c2cccc3cccnc23)CC1	x	n	n
CCOC(=O)c1[nH]c(C)c(C(=O)NCc2ccc(Cl)cc2)c1C	x	n	n
CCOC(=O)C(C)Sc1nc2c(cnn2-c2ccc(C)cc2)c(=O)[nH]1 (configuration not stated)	x	n	49.8
Cc1ccc(C2C=C(c3ccccc3OC(F)F)Nc3ncnn32)cc1 (configuration not stated)	n	n	n
CN(C)c1ccc(C2C=C(c3ccc(Cl)cc3OC(F)F)Nc3ncnn32)cc1 (configuration not stated)	n	n	60.1
O=C(C1CCN(S(=O)(=O)c2cccc3cccnc23)CC1)N1CCN(c2ccc(Cl)cc2)CC1	x	n	38
COc1ccc(Cn2nnc3c(=O)[nH]c(C(=O)NCCc4ccc(F)cc4)nc32)cc1OC	x	n	n
COc1ccc(N(CN2C(=O)C3C4C=CC(C4)C3C2=O)C(=O)c2ccco2)cc1 (configuration not stated)	n	n	x
COc1ccc(C(NC(C)=O)c2ccc3cccnc3c2O)c(OC)c1 (configuration not stated)	x	n	86
Cc1cccc(-c2nnc3n2N=C(c2ccccc2)CS3)c1	n	n	x
COc1ccc(C2c3c(-c4ccccc4O)n[nH]c3C(=O)N2CCc2ccc(OC)c(OC)c2)cc1 (configuration not stated)	n	n	n
COc1ccc(NC(=O)C2CCCN(S(=O)(=O)c3cccc4cccnc34)C2)c(OC)c1 (configuration not stated)	x	n	n
[N-]=[N+]=CC(=O)CCCN1C(=O)c2ccccc2C1=O	n	n	n
O=C(CCn1c(=S)[nH]c2ccccc2c1=O)N1CCN(c2ccccn2)CC1	x	n	x
COc1ccc(-c2nnc3n2N=C(c2ccccc2)CS3)cc1OC	24	n	n
O=C1CC(Cc2ccc(Cl)cc2)C(=O)N1c1ccccn1 (configuration not stated)	n	n	n
O=C(c1ccncc1)N(Cc1cc2ccccc2[nH]c1=O)C1CCCCC1	n	n	46.8
CCC(=O)NCCSc1c[nH]c2ccccc12	n	n	n
CN(C)c1ccc(-c2nn3c(-c4ccccc4Cl)nnc3s2)cc1	n	n	82
CCCN1C(=O)c2ccccc2NC1c1ccc(OC)cc1OC (configuration not stated)	x	n	n
CS(=O)(=O)c1ncc(Cl)c(C(=O)Nc2ccc(N3CCOCC3)cc2)n1	n	-1.6	62.4
O=C(Nc1ccccc1)c1ccc(S(=O)(=O)NCc2ccco2)cc1	n	n	n
